The full data set covers some 8,800 targets. This sample favours those with a hit. About 0.5% of all pairs of compound and target were hits. A number with no mark means an inactive call.
Experiments:
Assay in all cases: log2 fold change, soluble protein after heating vs DMSO (PISA); higher = thermal stabilisation; K562 lysate, 10 uM; active = over 0.2 and 3.5 SD of the protein, either way, in both replicates (recomputed)
alvocidib = compound: CN1CC[C@H](c2c(O)cc(O)c3c(=O)cc(-c4ccccc4Cl)oc23)[C@H](O)C1 [alvocidib]
Outline: (§1)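 K562 pellets were dounce-homogenised in PBS pH 7.4 containing 1 mM MgCl2, and the crude extract, at 1 mg/mL protein, was exposed to 10 μM compound for 30 min. Aliquots were heated for 3 min across 48°C-58°C, pooled, brought to 0.5% NP-40 at 4°C and spun at 21,000xg for 90 min, with the supernatant taken as soluble protein. TMTpro 16plex LC-MS/MS with equalised channel sums quantified that protein. Values are log-two fold changes in thermal stability relative to solvent controls, taken from duplicates.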

Tubastatin A = compound: CN1CCc2c(c3ccccc3n2Cc2ccc(C(=O)NO)cc2)C1 [Tubastatin A]
Outline: as §1

[1] = compound: CNC(=O)C1=CC=CC=C1NC2=NC(=NC=C2Cl)NC3=C(C=C(C=C3)N4CCOCC4)OC
Outline: as §1

defactinib = compound: CNC(=O)c1ccc(Nc2ncc(C(F)(F)F)c(NCc3nccnc3N(C)S(C)(=O)=O)n2)cc1 [defactinib]
Outline: as §1

[2] = compound: CNc1nc(-c2ccc3c(N)n[nH]c3c2)cc(N2C[C@@H](C(=O)NC3CCCCC3)CC[C@H]2C)n1
Outline: as §1

encorafenib = compound: COC(=O)N[C@@H](C)CNc1nccc(-c2cn(C(C)C)nc2-c2cc(Cl)cc(NS(C)(=O)=O)c2F)n1 [encorafenib]
Outline: as §1

[3] = compound: COC(=O)[C@H](CCSC)NC(=O)C1=C(C=C(C=C1)NC[C@H](CS)N)C2=CC=CC=C2
Outline: as §1

alisertib = compound: COc1cc(Nc2ncc3c(n2)-c2ccc(Cl)cc2C(c2c(F)cccc2OC)=NC3)ccc1C(=O)O [alisertib]
Outline: as §1

[4] = compound: COc1cc2nc(-c3cc(F)ccc3O)nc(N[C@@H]3CNC[C@H]3C(C)(C)O)c2cc1OC
Outline: as §1

gefitinib = compound: COc1cc2ncnc(Nc3ccc(F)c(Cl)c3)c2cc1OCCCN1CCOCC1 [gefitinib]
Outline: as §1

Chain of UniProt O60825 (O60825 whole entry, looked up): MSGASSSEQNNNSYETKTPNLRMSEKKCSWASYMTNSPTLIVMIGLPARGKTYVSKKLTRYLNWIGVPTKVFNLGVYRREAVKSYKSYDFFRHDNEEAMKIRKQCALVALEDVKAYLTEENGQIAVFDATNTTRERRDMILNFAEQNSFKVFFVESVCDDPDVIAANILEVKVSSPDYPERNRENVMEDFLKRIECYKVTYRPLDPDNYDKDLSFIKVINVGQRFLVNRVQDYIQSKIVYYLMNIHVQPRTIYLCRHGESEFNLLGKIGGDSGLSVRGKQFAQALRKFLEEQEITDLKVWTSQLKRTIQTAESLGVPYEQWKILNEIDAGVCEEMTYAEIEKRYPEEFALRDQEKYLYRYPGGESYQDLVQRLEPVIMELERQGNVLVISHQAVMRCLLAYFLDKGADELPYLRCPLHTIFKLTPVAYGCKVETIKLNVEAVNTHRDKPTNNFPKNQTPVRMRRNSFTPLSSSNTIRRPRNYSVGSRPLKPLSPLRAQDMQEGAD
Chain of UniProt P78356 (P78356 whole entry, looked up): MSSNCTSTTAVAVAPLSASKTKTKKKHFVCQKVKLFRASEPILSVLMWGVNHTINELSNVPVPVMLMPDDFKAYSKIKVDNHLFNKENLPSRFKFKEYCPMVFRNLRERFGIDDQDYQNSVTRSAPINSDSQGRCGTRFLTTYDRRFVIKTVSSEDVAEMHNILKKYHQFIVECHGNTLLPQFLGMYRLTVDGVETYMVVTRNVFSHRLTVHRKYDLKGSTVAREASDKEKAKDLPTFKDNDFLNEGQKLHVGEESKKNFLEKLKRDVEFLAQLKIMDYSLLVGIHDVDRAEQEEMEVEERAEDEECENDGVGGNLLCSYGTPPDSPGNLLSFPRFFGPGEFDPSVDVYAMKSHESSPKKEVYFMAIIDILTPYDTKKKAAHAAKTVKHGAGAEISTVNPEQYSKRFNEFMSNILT
Chain of UniProt Q9HBH1 (Q9HBH1 whole entry, looked up): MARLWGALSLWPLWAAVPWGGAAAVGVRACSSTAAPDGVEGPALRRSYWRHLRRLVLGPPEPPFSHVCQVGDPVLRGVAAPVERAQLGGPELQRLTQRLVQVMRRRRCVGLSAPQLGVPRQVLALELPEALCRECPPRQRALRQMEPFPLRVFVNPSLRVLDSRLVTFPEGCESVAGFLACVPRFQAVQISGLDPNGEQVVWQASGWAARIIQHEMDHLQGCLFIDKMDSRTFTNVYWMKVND
Chain of UniProt Q5JRX3 (Q5JRX3 whole entry, looked up): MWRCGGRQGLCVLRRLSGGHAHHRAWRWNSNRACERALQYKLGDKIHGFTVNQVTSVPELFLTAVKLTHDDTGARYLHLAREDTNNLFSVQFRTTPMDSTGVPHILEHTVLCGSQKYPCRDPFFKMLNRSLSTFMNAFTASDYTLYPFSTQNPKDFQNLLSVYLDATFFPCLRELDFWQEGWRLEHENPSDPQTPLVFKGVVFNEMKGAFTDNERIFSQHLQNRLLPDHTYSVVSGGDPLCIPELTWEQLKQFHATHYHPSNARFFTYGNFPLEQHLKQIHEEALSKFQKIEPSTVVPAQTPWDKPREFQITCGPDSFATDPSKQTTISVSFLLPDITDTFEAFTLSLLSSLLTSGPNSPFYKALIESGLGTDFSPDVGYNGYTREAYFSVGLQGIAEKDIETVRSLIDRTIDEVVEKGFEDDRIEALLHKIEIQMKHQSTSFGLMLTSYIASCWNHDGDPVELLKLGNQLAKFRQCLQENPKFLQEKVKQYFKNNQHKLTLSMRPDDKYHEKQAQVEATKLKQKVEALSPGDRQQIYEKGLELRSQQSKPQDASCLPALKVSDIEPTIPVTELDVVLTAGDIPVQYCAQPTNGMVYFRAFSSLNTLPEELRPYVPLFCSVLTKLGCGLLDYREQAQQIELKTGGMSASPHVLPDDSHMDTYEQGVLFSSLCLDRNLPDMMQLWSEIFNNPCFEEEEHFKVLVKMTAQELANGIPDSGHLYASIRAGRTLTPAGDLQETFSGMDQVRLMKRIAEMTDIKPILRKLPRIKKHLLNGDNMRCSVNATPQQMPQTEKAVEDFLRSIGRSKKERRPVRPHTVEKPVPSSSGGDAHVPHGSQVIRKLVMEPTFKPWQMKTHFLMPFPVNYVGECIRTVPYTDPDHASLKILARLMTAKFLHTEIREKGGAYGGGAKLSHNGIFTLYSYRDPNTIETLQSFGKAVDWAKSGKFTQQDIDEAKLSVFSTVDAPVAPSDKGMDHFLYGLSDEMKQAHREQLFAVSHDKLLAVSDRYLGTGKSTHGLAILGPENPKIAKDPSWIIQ
Chain of UniProt P41219 (P41219 whole entry, looked up): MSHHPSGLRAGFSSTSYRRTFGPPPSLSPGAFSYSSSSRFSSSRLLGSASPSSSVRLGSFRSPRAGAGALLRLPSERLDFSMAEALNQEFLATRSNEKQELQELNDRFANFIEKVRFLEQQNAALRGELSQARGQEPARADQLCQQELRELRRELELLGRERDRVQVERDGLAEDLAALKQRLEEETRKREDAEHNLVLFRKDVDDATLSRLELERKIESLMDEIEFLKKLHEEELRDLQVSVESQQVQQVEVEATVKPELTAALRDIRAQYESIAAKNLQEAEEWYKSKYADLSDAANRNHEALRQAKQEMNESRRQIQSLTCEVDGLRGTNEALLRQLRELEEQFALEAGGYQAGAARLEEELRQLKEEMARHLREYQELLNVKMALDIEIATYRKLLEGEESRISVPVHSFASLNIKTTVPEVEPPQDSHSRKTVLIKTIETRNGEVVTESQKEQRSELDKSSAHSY
Chain of UniProt P31323 (P31323 whole entry, looked up): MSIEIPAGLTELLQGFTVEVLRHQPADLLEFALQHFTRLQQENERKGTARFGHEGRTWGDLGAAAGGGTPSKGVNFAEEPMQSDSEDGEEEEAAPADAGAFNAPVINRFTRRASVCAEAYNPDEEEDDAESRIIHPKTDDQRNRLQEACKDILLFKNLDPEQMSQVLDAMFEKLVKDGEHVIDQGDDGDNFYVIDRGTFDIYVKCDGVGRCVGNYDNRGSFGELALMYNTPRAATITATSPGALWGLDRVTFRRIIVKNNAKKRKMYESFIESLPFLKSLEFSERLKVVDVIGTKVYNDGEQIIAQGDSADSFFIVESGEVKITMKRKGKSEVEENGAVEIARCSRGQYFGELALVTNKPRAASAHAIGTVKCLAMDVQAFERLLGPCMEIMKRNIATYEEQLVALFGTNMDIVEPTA
Chain of UniProt Q16816 (Q16816 whole entry, looked up): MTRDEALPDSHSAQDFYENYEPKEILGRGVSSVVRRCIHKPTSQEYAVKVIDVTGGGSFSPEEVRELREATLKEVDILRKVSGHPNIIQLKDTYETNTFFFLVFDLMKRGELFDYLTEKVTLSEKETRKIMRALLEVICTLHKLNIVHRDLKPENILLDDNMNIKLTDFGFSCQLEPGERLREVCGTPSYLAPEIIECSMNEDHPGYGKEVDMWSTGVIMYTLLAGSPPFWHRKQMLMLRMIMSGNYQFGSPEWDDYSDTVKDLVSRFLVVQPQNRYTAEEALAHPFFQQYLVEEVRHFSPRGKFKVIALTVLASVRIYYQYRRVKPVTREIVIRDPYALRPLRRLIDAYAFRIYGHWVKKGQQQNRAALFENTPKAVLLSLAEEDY
Chain of UniProt Q9H939 (Q9H939 whole entry, looked up): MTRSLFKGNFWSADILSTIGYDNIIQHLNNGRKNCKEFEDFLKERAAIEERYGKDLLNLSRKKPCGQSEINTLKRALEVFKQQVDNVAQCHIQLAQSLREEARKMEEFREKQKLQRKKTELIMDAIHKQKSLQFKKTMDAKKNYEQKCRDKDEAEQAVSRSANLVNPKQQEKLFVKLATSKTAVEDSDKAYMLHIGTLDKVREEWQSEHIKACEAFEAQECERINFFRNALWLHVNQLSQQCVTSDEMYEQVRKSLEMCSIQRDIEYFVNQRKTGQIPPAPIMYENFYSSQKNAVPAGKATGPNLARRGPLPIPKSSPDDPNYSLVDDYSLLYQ
Chain of UniProt P07737 (P07737 whole entry, looked up): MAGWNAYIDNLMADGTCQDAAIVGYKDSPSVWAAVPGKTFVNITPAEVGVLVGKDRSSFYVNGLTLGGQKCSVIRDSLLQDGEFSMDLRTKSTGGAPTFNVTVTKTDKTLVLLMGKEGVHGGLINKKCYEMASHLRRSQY
Chain of UniProt Q96PU8 (Q96PU8 whole entry, looked up): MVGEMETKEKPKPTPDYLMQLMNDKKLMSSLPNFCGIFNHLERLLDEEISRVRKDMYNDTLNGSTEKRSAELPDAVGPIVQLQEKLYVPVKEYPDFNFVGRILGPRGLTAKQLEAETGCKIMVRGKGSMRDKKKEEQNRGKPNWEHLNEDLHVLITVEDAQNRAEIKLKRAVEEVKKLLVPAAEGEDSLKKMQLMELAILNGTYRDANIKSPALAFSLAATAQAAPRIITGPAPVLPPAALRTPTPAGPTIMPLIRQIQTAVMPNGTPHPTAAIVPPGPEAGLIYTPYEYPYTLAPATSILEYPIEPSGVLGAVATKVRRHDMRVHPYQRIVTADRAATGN
Chain of UniProt Q9NY27 (Q9NY27 whole entry, looked up): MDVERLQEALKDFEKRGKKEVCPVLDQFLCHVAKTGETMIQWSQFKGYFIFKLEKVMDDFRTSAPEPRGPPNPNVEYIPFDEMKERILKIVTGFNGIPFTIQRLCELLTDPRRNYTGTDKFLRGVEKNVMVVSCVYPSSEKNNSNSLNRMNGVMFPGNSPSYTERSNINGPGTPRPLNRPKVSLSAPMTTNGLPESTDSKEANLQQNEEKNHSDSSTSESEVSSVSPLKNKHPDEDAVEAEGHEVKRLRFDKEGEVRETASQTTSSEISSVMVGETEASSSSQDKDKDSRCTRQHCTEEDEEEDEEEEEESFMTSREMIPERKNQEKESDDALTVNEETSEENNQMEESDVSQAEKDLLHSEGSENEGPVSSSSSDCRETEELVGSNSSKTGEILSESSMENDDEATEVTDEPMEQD
Chain of UniProt Q9UHV9 (Q9UHV9 whole entry, looked up): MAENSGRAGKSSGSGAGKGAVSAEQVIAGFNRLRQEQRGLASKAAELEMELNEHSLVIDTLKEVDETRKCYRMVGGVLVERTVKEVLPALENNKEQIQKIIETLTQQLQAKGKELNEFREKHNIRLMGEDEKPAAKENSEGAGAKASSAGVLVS

Target | log2 fold change (alvocidib) | log2 fold change (Tubastatin A) | log2 fold change [1] | log2 fold change (defactinib) | log2 fold change [2] | log2 fold change (encorafenib) | log2 fold change [3] | log2 fold change (alisertib) | log2 fold change [4] | log2 fold change (gefitinib)
PSTPIP2 (UniProt Q9H939) | -0.006 | -0.04 | 0.031 | -0.016 | 0.026 | 0.023 | 0.002 | -0.052 | -0.03 | -0.028
PRKAR2B (UniProt P31323) | 0 | -0.021 | -0.05 | -0.117 | -0.023 | 0.04 | 0.1 | -0.014 | -0.032 | -0.046
PPT2 isoform 3 (UniProt Q9UMR5) | -0.051 | 0.014 | -0.005 | -0.067 | 0 | -0.014 | 0.059 | 0.013 | 0.015 | 0.031
PDPK1 (UniProt O15530) | 0.009 | -0.121 | 0.107 | 0.21 | 0.501 (active) | -0.019 | 0.109 | 0.153 | 0.15 | 0.016
PIK3CG (UniProt P48736) | -0.033 | -0.044 | 0.04 | 0.009 | -0.015 | 0.046 | 0.041 | 0.001 |  | 
PRKCSH (UniProt K7ELL7) | 0.048 | 0.073 | -0.026 | 0.006 | -0.013 | 0.048 | -0.002 | 0.018 | 0.083 | -0.12
PLEKHO2 (UniProt Q8TD55) | -0.067 | -0.228 | 0.281 | -0.001 | -0.106 | 0.007 | 0.054 | -0.004 | 0 | 0.043
PRKDC (UniProt P78527) | -0.06 | -0.114 | -0.002 | 0.033 | -0.03 | -0.022 | -0.035 | 0.012 | -0.003 | 
PITRM1 isoform 2 (UniProt Q5JRX3) | 0.016 | 0.04 | 0.023 | 0.008 | -0.029 | -0.012 | 0.228 (active) | -0.016 | -0.016 | 0.044
PRPF38A (UniProt Q8NAV1) | -0.178 | -0.068 | -0.147 | 0.013 | -0.004 | 0.115 | -0.009 | -0.044 | 0.013 | -0.017
PRKCSH (UniProt P14314) | 0.009 | 0.039 | -0.001 | -0.014 | -0.035 | -0.003 | -0.036 | -0.006 | 0.024 | 0.024
PFKFB2 (UniProt O60825) | 0.017 | -0.045 | 0.03 | -0.02 | -0.035 | 0.015 | -0.124 | 0.014 | 0.006 | 0.014
POC5 (UniProt Q8NA72) | -0.048 | -0.046 | 0.054 | 0.154 | 0.06 | 0 | -0.048 | -0.018 | -0.009 | 0.042
PFN1 (UniProt P07737) | -0.002 | -0.01 | -0.007 | 0.006 | -0.024 | -0.005 | -0.097 | 0.004 | -0.013 | 0.004
PHKA2 (UniProt P46019) | 0.064 | -0.084 | 0.265 (active) | -0.027 | 0.032 | -0.008 | 0.018 | -0.008 | 0.06 | -0.03
PHKG1 isoform 2 (UniProt Q16816) | -0.057 | 0.053 | 0.929 (active) | 0.196 | -0.118 | 0.123 | -0.078 | -0.185 | 0.763 | 0.202
PIP4K2B (UniProt P78356) | 0.223 (active) | 0.008 | -0.014 | 0.031 | -0.065 | 0.062 | -0.093 | -0.036 | -0.028 | 0.013
PRPH isoform 2 (UniProt P41219) | 0.062 | 0.021 | -0.049 | -0.081 | -0.133 | -0.023 | -0.178 | -0.012 | -0.028 | 0.014
PPP4R2 (UniProt Q9NY27) | 0.021 | 0.013 | 0.018 | 0.015 | 0.014 | 0.025 | -0.014 | -0.058 | -0.002 | -0.01
PDE2A (UniProt O00408) | 0.038 | 0.275 | 0.044 | -0.24 | 0.028 | 0.11 | -0.019 | 0.014 | 0.048 | -0.01
PGPEP1 (UniProt Q9NXJ5) | 0.05 | -0.182 | 0.012 | -0.032 | -0.055 | 0.02 | 0.057 | -0.045 | 0.01 | -0.06
QKI (UniProt Q96PU8) | -0.058 | -0.005 | 0.024 | 0.029 | -0.02 | 0.045 | -0.206 | 0.069 | 0.009 | 0.021
PTMA (UniProt P06454) | 0.194 | 0.09 | -0.104 | 0.049 | 0.007 | -0.003 | -0.038 | 0.01 | 0.042 | 0.014
PLEKHA5 isoform 6 (UniProt Q9HAU0) | -0.11 | -0.074 | 0.02 | 0.065 | 0.006 | -0.016 | 0.054 | 0.035 | -0.03 | -0.039
PDF (UniProt Q9HBH1) | 0.01 | -0.065 | 0.083 | 0.059 | 0.011 | 0.028 | -0.293 (active) | 0.048 | -0.181 | -0.064
PPIE (UniProt Q9UNP9) | -0.131 | 0.025 | -0.047 | -0.018 | 0.023 | -0.025 | -0.041 | -0.036 | 0.005 | 0.034
PSMB9 (UniProt P28065) | -0.052 | 0.076 | 0.006 | 0.034 | 0.31 | -0.076 | 0.027 | -0.04 | 0.139 | -0.016
PFDN2 (UniProt Q9UHV9) | 0.063 | 0.01 | -0.035 | 0.026 | -0.012 | 0.05 | -0.025 | 0.033 | 0.007 | 0.012

Source: the supplement of paper PMC10849652
